# Reference: PubChem BioAssay
# Unmarked numbers belong to inactive results.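 The calls were made as follows, unless noted: active = inhibition over a set limit, the all-compound mean plus 3 SD, in both replicate runs; inconclusive = over that limit in just one replicate run; inactive = at or under that limit in both runs.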
# Assay: inhibitors of the yeast RAM network, pilot screen, dse1pr::URA3 reporter, 5-FOA selection (AID 869);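 also: 0% = DMSO wells with no growth and 100% = 10 µM 1-NA-PP1 with full growth; RAM network block rescues cells from 5-FOA so hits raise OD615 growth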
# Conditions: S. cerevisiae dse1pr::URA3 5-FOA growth, OD615, 2 d; at 10 µM; hits give high values; strain carries analog-sensitive mutant Cbk1 kinase
row,Compound,inhibition [%]
1,CCOc1ccc(OCC)c(Nc2cc(C)nc3ncnn23)c1,0.1
2,O=C(COc1ccc(Cl)cc1)OCC(=O)N1CCCC1,1.44
3,O=C(CSc1nnc(-c2ccccn2)n1Cc1ccco1)c1ccc(Cl)cc1,2.6
4,CCc1ccccc1NC1c2ccccc2C(=O)N1Cc1ccco1 (stereo not given),2.31
5,C=C1CC2C=C(NC(C)=O)CC(C1)C2 (stereo not given),1.1
6,O=C(NC1CCCc2ccccc21)C1CCN(c2c(N3CCCC3)c(=O)c2=O)CC1 (stereo not given),1.51
7,CSc1cccc(NS(=O)(=O)c2cccc3nsnc23)c1,0.885
8,O=C1c2oc3ccccc3c(=O)c2C(c2cccc(O)c2)N1c1ccccn1 (stereo not given),1.85
9,COc1cc(SC)ccc1C(=O)Nc1ccc2c(c1)OCCO2,1.18
10,Cc1occc1-c1nc(-c2ccccn2)no1,0.16
11,Cc1ccccc1NS(=O)(=O)c1cccc(-c2nnc(-c3ccccc3)o2)c1,3.65
12,O=C(N[C@@H](Cc1ccccc1)C(=O)O)c1cccnc1,2.62
13,COc1ccccc1-n1c2c(cc(C(=O)N3CCC(C)CC3)c1=O)C(=O)CC(C)(C)C2,0.005
14,O=C(c1cc(-c2ccccc2O)on1)N1CCCC1,3.37
15,CSc1ccc(S(=O)(=O)Nc2ccc3c(c2)OCCO3)cc1,1.67
16,Cn1c(=O)c2c(nc(N3CCN(Cc4ccccc4)CC3)n2CCSc2ncccn2)n(C)c1=O,1.07
17,Cc1cccc(-c2nc(CS(=O)CC(=O)N3CCc4ccccc4C3)c(C)o2)c1 (stereo not given),0.385
18,CCCN1CCN(C(=O)Cn2ncc3ccccc32)CC1,1.26
19,Cc1ccc(CNC(=O)CS(=O)Cc2nc(-c3cccs3)oc2C)cc1 (stereo not given),1.67
20,CC(C)N(Cc1nc(-c2ccccc2)no1)C(=O)COc1ccccc1,1.03

row,Compound,inhibition [%]
1,COc1ccc(Cl)cc1NC(=O)Cn1c(=O)n2nc(C)nc2c2ccccc21,0.175
2,COc1cc2c(=O)n(Cc3ccccc3)c(=O)n(CC(=O)NCC3CCCO3)c2cc1OC (stereo not given),2.3
3,O=C(Cc1cc(=O)[nH]c(=O)[nH]1)N1CCN(C(=O)c2ccco2)CC1,0.59
4,O=S(=O)(NCCSc1nc2ccccc2o1)c1ccccc1,-0.55
5,Cc1cc(Nc2cc(C(=O)O)ccc2C)n2ncnc2n1,0.71
6,CC1CN(c2nc3c(c(=O)[nH]c(=O)n3C)n2Cc2ccccc2F)CC(C)O1 (stereo not given),1.68
7,COc1ccc(-c2cn3c(C)c(C(=O)NC(C)(C)C)sc3n2)cc1,0.645
8,C=C(C)Cn1c(C2CC(=O)N(c3ccccc3F)C2)nc2ccccc21 (stereo not given),0.42
9,O=C1C2CCCN2C(c2ccc(F)c(F)c2)N1c1cccc(Cl)c1 (stereo not given),0.745
10,COc1ccc(C2CC(=O)N3CN(c4ccc(C)c(Cl)c4)CSC3=C2C#N)cc1 (stereo not given),0.91
11,O=C(c1ccco1)c1cn[nH]c1-c1ccc(Cl)cc1O,1.42
12,O=C(Cn1cc(C(=O)c2cccs2)c2ccccc21)NCc1ccc2c(c1)OCO2,1.08
13,O=C(NCCCN1CCOCC1)C1CCC(=O)N1CCc1ccccc1 (stereo not given),3.66
14,O=C(Nc1ccc2c(c1)OCO2)C(c1ccccc1)N1CCCCC1 (stereo not given),1.16
15,COc1ccccc1-n1c(CNC(=O)c2ccco2)nnc1SCC(=O)Nc1nccs1,1.09
16,Cc1c(N2C(=O)CSC23C(=O)Nc2ccccc23)c(=O)n(-c2ccccc2)n1C (stereo not given),3.84
17,CCCc1nnc(NC(=O)CCC(=O)O)s1,0.765
18,CC1CCN(c2nc(-c3ccco3)c3c(c2C#N)CC(C)(C)OC3)CC1,0.175
19,CCCn1c(CN2CCN(C(=O)OCC)CC2)nc2c1c(=O)n(C)c(=O)n2C,0.325
20,Cc1ccc(C)c(N2CCN(CC(=O)Nc3ccc4[nH]c(=O)[nH]c4c3)CC2)c1,0.03

# Assay: RAM signaling pathway blockade in yeast – S. cerevisiae, Pdr1DBD-CYC8 efflux-inhibited sensitized strain, primary screen (AID 1298;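 active = RAM network inhibition above 8.4% in each of two replicates, 3 SD over the compound average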;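 also: 0% = DMSO untreated cells without growth and 100% = 10 µM 1-NA-PP1 full growth; higher means more yeast growth rescued from 5-FOA killing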)
# Conditions: S. cerevisiae cbk1-as DSE1-URA3 strain, 5-FOA growth OD615, 2 d; at 50 µM; hits give high values
row,Compound,RAM network inhibition [%]
1,CCOc1ccc(OCC)c(Nc2cc(C)nc3ncnn23)c1,-0.06
2,O=C(COc1ccc(Cl)cc1)OCC(=O)N1CCCC1,3.51
3,O=C(CSc1nnc(-c2ccccn2)n1Cc1ccco1)c1ccc(Cl)cc1,4.4
4,CCc1ccccc1NC1c2ccccc2C(=O)N1Cc1ccco1 (stereo not given),3.95
5,C=C1CC2C=C(NC(C)=O)CC(C1)C2 (stereo not given),4.47
6,O=C(NC1CCCc2ccccc21)C1CCN(c2c(N3CCCC3)c(=O)c2=O)CC1 (stereo not given),-0.37
7,CSc1cccc(NS(=O)(=O)c2cccc3nsnc23)c1,2.44
8,O=C1c2oc3ccccc3c(=O)c2C(c2cccc(O)c2)N1c1ccccn1 (stereo not given),-0.1
9,COc1cc(SC)ccc1C(=O)Nc1ccc2c(c1)OCCO2,-0.97
10,Cc1occc1-c1nc(-c2ccccn2)no1,1.6
11,Cc1ccccc1NS(=O)(=O)c1cccc(-c2nnc(-c3ccccc3)o2)c1,4.08
12,O=C(N[C@@H](Cc1ccccc1)C(=O)O)c1cccnc1,6.61
13,COc1ccccc1-n1c2c(cc(C(=O)N3CCC(C)CC3)c1=O)C(=O)CC(C)(C)C2,4.67
14,O=C(c1cc(-c2ccccc2O)on1)N1CCCC1,6.42
15,CSc1ccc(S(=O)(=O)Nc2ccc3c(c2)OCCO3)cc1,-0.87
16,Cn1c(=O)c2c(nc(N3CCN(Cc4ccccc4)CC3)n2CCSc2ncccn2)n(C)c1=O,2.77
17,Cc1cccc(-c2nc(CS(=O)CC(=O)N3CCc4ccccc4C3)c(C)o2)c1 (stereo not given),3.23
18,CCCN1CCN(C(=O)Cn2ncc3ccccc32)CC1,3.84
19,Cc1ccc(CNC(=O)CS(=O)Cc2nc(-c3cccs3)oc2C)cc1 (stereo not given),2.88
20,CC(C)N(Cc1nc(-c2ccccc2)no1)C(=O)COc1ccccc1,3.19

row,Compound,RAM network inhibition [%]
1,COc1ccc(Cl)cc1NC(=O)Cn1c(=O)n2nc(C)nc2c2ccccc21,6.46
2,COc1cc2c(=O)n(Cc3ccccc3)c(=O)n(CC(=O)NCC3CCCO3)c2cc1OC (stereo not given),3.29
3,O=C(Cc1cc(=O)[nH]c(=O)[nH]1)N1CCN(C(=O)c2ccco2)CC1,1.53
4,O=S(=O)(NCCSc1nc2ccccc2o1)c1ccccc1,6.51
5,Cc1cc(Nc2cc(C(=O)O)ccc2C)n2ncnc2n1,0.57
6,CC1CN(c2nc3c(c(=O)[nH]c(=O)n3C)n2Cc2ccccc2F)CC(C)O1 (stereo not given),0.95
7,COc1ccc(-c2cn3c(C)c(C(=O)NC(C)(C)C)sc3n2)cc1,1.82
8,C=C(C)Cn1c(C2CC(=O)N(c3ccccc3F)C2)nc2ccccc21 (stereo not given),1.56
9,O=C1C2CCCN2C(c2ccc(F)c(F)c2)N1c1cccc(Cl)c1 (stereo not given),5.42
10,COc1ccc(C2CC(=O)N3CN(c4ccc(C)c(Cl)c4)CSC3=C2C#N)cc1 (stereo not given),-1.96
11,O=C(c1ccco1)c1cn[nH]c1-c1ccc(Cl)cc1O,0.57
12,O=C(Cn1cc(C(=O)c2cccs2)c2ccccc21)NCc1ccc2c(c1)OCO2,2.74
13,O=C(NCCCN1CCOCC1)C1CCC(=O)N1CCc1ccccc1 (stereo not given),0.63
14,O=C(Nc1ccc2c(c1)OCO2)C(c1ccccc1)N1CCCCC1 (stereo not given),2.51
15,COc1ccccc1-n1c(CNC(=O)c2ccco2)nnc1SCC(=O)Nc1nccs1,1.25
16,Cc1c(N2C(=O)CSC23C(=O)Nc2ccccc23)c(=O)n(-c2ccccc2)n1C (stereo not given),3.91
17,CCCc1nnc(NC(=O)CCC(=O)O)s1,0
18,CC1CCN(c2nc(-c3ccco3)c3c(c2C#N)CC(C)(C)OC3)CC1,0.92
19,CCCn1c(CN2CCN(C(=O)OCC)CC2)nc2c1c(=O)n(C)c(=O)n2C,2.5
20,Cc1ccc(C)c(N2CCN(CC(=O)Nc3ccc4[nH]c(=O)[nH]c4c3)CC2)c1,1.87
